Source: PubChem BioAssay AID504467 (National Center for Advancing Translational Sciences (NCATS), 2011)
In all, about 330,000 compounds went through this assay and about 7,700 (2.3%) were called active. Inconclusive results (about 26%) are left out. Calls come from the whole dose curve; as a rule, active = well fitted inhibition curve with a large enough effect; inconclusive = small, poorly fitted or top-dose-only effect, or effect the other way; inactive = flat fitted curve, though single readings scatter. Many of the other results were omitted from the sample, so actives are more common in it than they were.

Test: qHTS screen for small molecules that inhibit ELG1-dependent DNA repair in human embryonic kidney (HEK293T) cells expressing luciferase-tagged ELG1; note: nearly all actives have a fitted effect of over 55% in size
Settings: HEK293T ELG1-luciferase reporter, luminescence, 16 h, DNA damage induced by 5-fluorouridine; series mostly up to 46.1 µM; activity change, negative = inhibition: at the top concentration
Summary of the method: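 Reporter activity after DNA damage by 5-fluorouridine is monitored. Compound-treated cells incubate 16 hr at 37 °C, then ONE-Glo is added for 30 min before luminescence reading.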
% is set by controls: 0 for no effect and ±100 for the full control effect; potency is the fitted concentration of half-maximal effect.

SMILES | activity change, negative = inhibition | Potency
Cc1ccccc1NC(=S)NC(=O)Cc1ccc(Cl)cc1 | 1.58% (inactive) | –
COc1ccc(C(C(=O)NC(C)(C)C)N(Cc2ccc(F)cc2)C(=O)CCC(=O)Nc2cc(C)on2)cc1 (configuration not stated) | 13.4% (inactive) | –
CCOc1ccccc1-c1cc(C(=O)N2CCOCC2)c2ccccc2n1 | -25.2% (inactive) | –
COc1ccc2c(c1)C(NS(=O)(=O)OCC(Cl)(Cl)Cl)CCC2 (configuration not stated) | 28.9% (inactive) | –
Cn1c(SCC(=O)N2CCCc3ccccc32)nc2ccccc2c1=O | – | 16.4 µM (active)
O=C(NCCc1ccccn1)c1cccnc1Oc1ccc(Cl)cc1 | -2.16% (inactive) | –
O=C(N/N=C/c1ccc(O)c2ccccc12)c1cccnc1 | -3.64% (inactive) | –
O=S(=O)(NC1CCCCC1N1CCN(c2ccccc2F)CC1)c1ccccc1 (configuration not stated) | -4.79% (inactive) | –
COc1ccc(S(=O)(=O)N2CN(CCc3ccc(OC)c(OC)c3)c3nc4ccccc4nc32)cc1 | -17.5% (inactive) | –
CCCCNc1nc2c(c(=O)[nH]c(=O)n2C)n1CCOc1ccccc1 | -13.5% (inactive) | –
CC[C@]12c3[nH]c4ccc(Cl)cc4c3CCN1C(=O)[C@@H](CC(=O)NCCCOC)C[C@@H]2C(=O)N1CCN(C(=O)c2ccco2)CC1 | 0.426% (inactive) | –
Cc1onc(-c2c(F)cccc2Cl)c1C(=O)OCC(=O)N1C(C)CCCC1C (configuration not stated) | -14.7% (inactive) | –
COc1cc(C(=O)N[C@@H](C)C(=O)NCc2ccco2)cc(OC)c1OC | 9.98% (inactive) | –
CCOCc1c(C(=O)N2CCN(Cc3ccc(Br)s3)CC2)oc2ccccc12 | -5.2% (inactive) | –
Oc1ccc(/C=N/Nc2nc(-c3ccccc3F)nc3ccccc23)c(O)c1 | – | 14.6 µM (active)
COC(=O)c1cccc(C(=O)N2CCC(CCC(=O)NCc3ccc(F)cc3)CC2)c1 | -2.27% (inactive) | –
CCN([C@H](CO)C(C)C)S(=O)(=O)c1ccccc1Br | 5.25% (inactive) | –
O=C(CNCc1cccs1)Nc1cc(S(=O)(=O)N2CCCC2)ccc1Cl | – | 16.4 µM (active)
Cc1nn(-c2ccccc2)c(C)c1C(=O)OCC(=O)NC(=O)NC1CCCCC1 | -26.1% (inactive) | –
CC(Oc1ccc(F)cc1)C(=O)Nc1cc(S(=O)(=O)N2CCOCC2)ccc1N1CCN(C)CC1 (configuration not stated) | 4.53% (inactive) | –
CCNS(=O)(=O)c1ccc(CCC(=O)N2CCN(c3ccc(OC)cc3)CC2)cc1 | -9.27% (inactive) | –
CCCN(Cc1cc2cccc(C)c2[nH]c1=O)S(C)(=O)=O | 3.35% (inactive) | –
Cc1ccc(CN2CC(C(=O)NNC(=O)Cn3ccc(C(F)(F)F)n3)CC2=O)cc1 (configuration not stated) | -0.475% (inactive) | –
Cc1[nH]c2ccccc2c1C(=O)COC(=O)C(C)C | 13.3% (inactive) | –
CN(CC(=O)Nc1ccc(F)cc1)C(=O)c1ccc(-c2ccc(Cl)cc2)o1 | 0.408% (inactive) | –

SMILES | activity change, negative = inhibition | Potency
O=C(Nc1ccccc1Cl)Nn1cnnc1 | 0.688% (inactive) | –
CCn1c(O)c(N=NC(=O)c2cccc(S(=O)(=O)N3CCCCC3)c2)c2ccccc21 | – | 23.1 µM (active)
CC(C)(c1ccccc1)c1ccc(OCCN2CCCC2)cc1 | 3.08% (inactive) | –
CC1Cc2ccccc2N1C(=O)CSc1nnc(-c2ccc(S(=O)(=O)N3CCCCC3)cc2)o1 (configuration not stated) | -1.63% (inactive) | –
NC(=O)C1CCN(C(=O)c2cn(-c3ccccc3)nc2-c2cccnc2)CC1 | 7.76% (inactive) | –
CN(C(=O)CN1C(=O)/C(=C/c2ccc(Cl)cc2)SC1=S)C1CCS(=O)(=O)C1 (configuration not stated) | 5.67% (inactive) | –
CCOC(=O)N1CCN(C(=O)Cn2cnc3ccccc3c2=O)CC1 | 2.4% (inactive) | –
Brc1ccc2ncnc(NCc3cccnc3)c2c1 | – | 8.2 µM (active)
CCOC(=O)CSc1nc(N2CCOCC2)c2c(c1C#N)CC(C(C)C)OC2 (configuration not stated) | -13.9% (inactive) | –
COc1ccc(Cc2nnc(SCC(=O)N(c3ccccc3)C(C)C)n(N)c2=O)cc1 | 0.731% (inactive) | –
Cc1ccccc1NC(=O)NC1(C(=O)N2CCCC2)CCCCC1 | -5.66% (inactive) | –
Cc1ccc(NC(=O)C(C)OC(=O)Cc2c[nH]c3ccccc23)cc1S(=O)(=O)N1CCOCC1 (configuration not stated) | – | 18.3 µM (active)
COc1ccc(CCNc2nc(C)cc(C)n2)cc1OC | -0.316% (inactive) | –
COCCN(Cc1ccccc1)C(=O)Cc1ccc(S(=O)(=O)N2CCOCC2)s1 | 14.1% (inactive) | –
O=C(COC(=O)c1c2c(nc3ccccc13)/C(=C\c1cccs1)CCC2)Nc1ccccc1Cl | – | 16.4 µM (active)
CCOC(CNC(=O)C1CCN(S(=O)(=O)c2ccc3nc4c(c(C(=O)O)c3c2)CC(C)CC4)CC1)OCC (configuration not stated) | 5.78% (inactive) | –
CCN(CC)S(=O)(=O)c1ccc(CNC(=O)CN2C(=O)NC3(CCc4ccccc43)C2=O)cc1 (configuration not stated) | 3.44% (inactive) | –
COc1cc(C2CC(=O)c3cnc(NC(C)=O)nc3C2)cc(OC)c1OC (configuration not stated) | 12.5% (inactive) | –
CC(/C=C/c1ccccc1)=N\NC(=O)C1CC1(C)c1ccccc1 (configuration not stated) | – | 23.1 µM (active)
COc1cc(C(=O)OC(C)C(=O)NCC2CCCCC2)cc(NC(=O)c2ccco2)c1OC (configuration not stated) | – | 11.6 µM (active)
COc1cc(C(=O)N(Cc2ccc(N(C)C)cc2)C2CCS(=O)(=O)C2)cc(OC)c1OC (configuration not stated) | -9.44% (inactive) | –
COCCn1c(SCC(=O)Nc2cc(OC)ccc2OC)nc2c(c1=O)SC(C)C2 (configuration not stated) | -7.11% (inactive) | –
COc1ccccc1N1CCN(C(=O)c2ccc(NC3=NC4CS(=O)(=O)CC4S3)cc2)CC1 (configuration not stated) | 7.13% (inactive) | –
COc1ccccc1N1CC(C(=O)Nc2nnc(SCC(=O)NCC3CCCO3)s2)CC1=O (configuration not stated) | -13.9% (inactive) | –
O=C(CN1CCCCCC1)Nc1ccc(S(=O)(=O)N2CCCCC2)cc1 | 0.957% (inactive) | –

SMILES | activity change, negative = inhibition | Potency
COc1ccccc1CNC(=O)COn1nnc2ccc(S(=O)(=O)N3CCOCC3)cc21 | -1.32% (inactive) | –
O=C1c2cccnc2C(Nc2ccc(S(=O)(=O)N3CCCCCC3)cc2)N1Cc1ccccc1 (configuration not stated) | – | 8.2 µM (active)
O=C(Cc1ccccc1)Nc1ccc(NC(=O)c2cccnc2)cc1 | 2.94% (inactive) | –
O=C1C=C(c2cccc(Cl)c2)C[C@@H](c2ccc(F)cc2)C1 | 3.63% (inactive) | –
C#CCOCCOCCOCCNc1nc(N2CCN(C(=O)[C@H](CO)n3cc([C@@H](N)C(C)C)nn3)CC2)nc(N2CCN(C(=O)[C@H](CCC(=O)O)n3cc([C@@H](N)[C@H](C)CC)nn3)CC2)n1 | 3.33% (inactive) | –
CCN(CC)S(=O)(=O)c1ccc(N2CCOCC2)c(NC(=O)C(C)Oc2ccc(F)cc2)c1 (configuration not stated) | – | 8.2 µM (active)
Cc1cccc(NS(=O)(=O)c2ccc(C)c(C(=O)NCc3cccnc3)c2)c1 | -4.62% (inactive) | –
COc1ccccc1C(=O)NCC(=O)NCCSc1ccc(Br)cc1 | 0.299% (inactive) | –
COCCn1c(SCC(=O)Nc2ccc3c(c2)CCC3)nc2ccccc2c1=O | -28.4% (inactive) | –
COc1ccccc1C(=O)N(Cc1ccc(C)o1)C1CCS(=O)(=O)C1 (configuration not stated) | 6.35% (inactive) | –
Cc1cccc(Nc2ccccc2C(=O)NCc2ccco2)c1C | -5.52% (inactive) | –
COc1ccc(N2CCN(C3CCCCC3NS(=O)(=O)c3ccccc3)CC2)cc1 (configuration not stated) | -5.22% (inactive) | –
CCOC(=O)C1=C(CCc2ccccc2)NC(=O)NC1c1ccc2ccccc2c1 (configuration not stated) | -12.5% (inactive) | –
COc1ccc(NC(=O)C2CCCN(S(=O)(=O)c3cccc4cccnc34)C2)cc1OC (configuration not stated) | – | 20.6 µM (active)
Cc1cc(C)c(S(=O)(=O)N2CCC(C(=O)OCc3c(C)noc3C)CC2)c(C)c1 | 2.81% (inactive) | –
CN1C(=O)[C@H]2[C@@H](/C=C/c3ccccc3)N3C(=O)CN(Cc4ccc(-c5ccccc5)cc4)C(=O)[C@@]3(C)[C@H]2C1=O | -1.92% (inactive) | –
COc1ccc(C=C(C#N)C#N)c(CSc2ccccn2)c1 | -6.6% (inactive) | –
CS(=O)(=O)c1ccc2nc(NC(=O)C3CCCCC3)sc2c1 | – | 3.66 µM (active)
O=C(C1CCN(C2CCN(Cc3ccc4cc(F)ccc4n3)CC2)CC1)N1CCCC1 | – | 13 µM (active)
CCCNS(=O)(=O)c1ccc(CCC(=O)N2CCCC2)cc1 | -1.71% (inactive) | –
O=S(=O)(Nc1cc(Cl)ccc1N1CCOCC1)c1ccccc1Cl | -7.01% (inactive) | –
CC(C)CCn1cnc2c1c(=O)n(CC(=O)NC(N)=O)c(=O)n2Cc1ccccc1 | 0.175% (inactive) | –
COc1ccc(C)cc1NC(=O)C(OC(=O)c1cccc(S(=O)(=O)N(C)c2ccccc2)c1)c1ccccc1 (configuration not stated) | -3.11% (inactive) | –
CCC(=O)OCCNc1nc(-c2ccccc2)nc2ccccc12 | -11% (inactive) | –
COc1cc(N)c(Cl)cc1C(=O)OCC(=O)c1ccc2c(c1)NC(=O)CO2 | – | 3.66 µM (active)

SMILES | activity change, negative = inhibition | Potency
CCn1c(SCc2ccccc2)nc2c(c1=O)SCC2 | 1.33% (inactive) | –
CC(Sc1nn(-c2ccc(Cl)cc2)c(=S)s1)C(=O)NCC1CCCO1 (configuration not stated) | -2.87% (inactive) | –
NC(=O)Nc1ccc(C(=O)OCC(=O)NC2CCCc3ccccc32)cc1 (configuration not stated) | 3.15% (inactive) | –
Cc1ccc(NC(=O)CN(C)C(=O)c2cccc(S(=O)(=O)N3CCCC3)c2)cc1 | 7.43% (inactive) | –
CC(Oc1ccc2c(-c3ccccc3)cc(=O)oc2c1)C(=O)NC(Cc1c[nH]c2ccccc12)C(=O)O (configuration not stated) | 1.53% (inactive) | –
CCn1c(C(O)c2cc(OC)ccc2OC)nc2ccccc21 (configuration not stated) | -22% (inactive) | –
O=C(CN1C(=O)c2cccc3cccc(c23)C1=O)N1CCCCC1 | -4.51% (inactive) | –
O=C(CN1C(=O)c2ccccc2S1(=O)=O)NC1CCCCC1 | 11% (inactive) | –
O=C(CSc1ccccc1)Nc1cccc(S(=O)(=O)N2CCCCC2)c1 | 1.06% (inactive) | –
C=CCC[C@@H](Cc1ccc(F)cc1)C(=O)OC[C@H](Cc1c[nH]c2ccccc12)NC(=O)[C@@H](CC=C)CC(=O)N(CCO)Cc1ccccc1 | – | 20.6 µM (active)
COc1ccc(CN2C3CCCC2CC(NC(=O)c2cccc(F)c2)C3)cc1 (configuration not stated) | 7.95% (inactive) | –
O=C(NCc1ccncc1)c1cccc(NS(=O)(=O)c2ccc(F)c(F)c2)c1 | 19.7% (inactive) | –
COc1cccc(CNc2nc(C(F)(F)F)nc3ccccc23)c1 | – | 13 µM (active)
COC(=O)c1c(NC(=O)COC(=O)[C@@H](NS(=O)(=O)c2ccccc2)C(C)C)sc2c1CCC2 | – | 25.9 µM (active)
COc1ccc(OC)c(S(=O)(=O)Nc2c(C)nn(C)c2C)c1 | -6.93% (inactive) | –
CC(C)C(=O)NC(=S)Nc1ccccc1F | 3.5% (inactive) | –
CC(=O)c1c(C)[nH]c(C(=O)COC(=O)CCOc2ccc(C)cc2)c1C | 12.8% (inactive) | –
COc1ccc(NC(=O)C2=NNC(=O)CC2)cc1S(=O)(=O)N1CCCCC1 | 0.964% (inactive) | –
O=C(Nc1ccncc1)c1ccc(Cl)c([N+](=O)[O-])c1 | -21.7% (inactive) | –
CC(Oc1ccccc1)C(=O)Nc1oc(-c2ccco2)c(-c2ccco2)c1C#N (configuration not stated) | -0.938% (inactive) | –
CC(=O)N1CCSc2ccc(S(=O)(=O)N3CCC(C)CC3)cc21 | 2.5% (inactive) | –
Cc1ccccc1N1CCN(C2CCCN(C(=O)c3cn4c(C)cccc4n3)C2)CC1 (configuration not stated) | – | 16.4 µM (active)
